Among all 2,400 compounds or so, about 1,500 (62%) were called active. The set was probably picked from earlier hits. Only a sample is shown. Unmarked numbers belong to inactive results. Cut-off read from the data, not from the text of the source: active = inhibition above about 22%; inactive = the rest.
biological target: Melanin-concentrating hormone receptor 1 (Homo sapiens) (UniProt Q99705); experiment: antagonism of human MCHR1 receptor – cell-based, fluorescence, counter-screen for GPR7 antagonist project (AID 2148); conditions: MCHR1-expressing cells, fluorescence antagonist assay; at 4.4 µM; active compounds read high;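 note: 0% = vehicle with agonist and 100% = vehicle without agonist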

Row | Structure (SMILES) | inhibition
1 | Cc1cccc(NC(=O)c2cccc(C(=O)Nc3cccc(C)c3C)n2)c1C | 25.4% (active)
2 | COc1ccc(C)cc1NC(=O)NCCCCc1ccccc1 | 22.6% (active)
3 | O=C(CN1CCN(C(=S)NC2CCCC2)CC1)Nc1ccc(Oc2ccccc2)cc1 | 52.8% (active)
4 | CCC(C)c1ccccc1NC(=O)CN(C)CC(=O)Nc1ccccc1SC (configuration not stated) | 24.8% (active)
5 | Cc1c(CCO)c(=O)n(-c2ccccc2)n1S(=O)(=O)c1ccc(F)cc1 | -12.3%
6 | CCN(CC)CCOCCOc1ccc(Cl)c2ccccc12 | 19.4%
7 | O=C(NCCCN1CCOCC1)c1ccc2c(c1)N(Cc1cccc(F)c1)C(=O)c1ccccc1S2 | 25.3% (active)
8 | CCN(CC)Cc1c(C(=O)OC)nnn1-c1nonc1N | 5.07%
9 | COc1ccccc1Oc1ccc(S(=O)(=O)Nc2cccnc2)cc1 | 39.9% (active)
10 | S=C(NCCc1ccccc1)Nc1ccccc1 | 33.6% (active)
11 | O=[N+]([O-])c1ccc(N(CCO)Cc2ccccc2)c([N+](=O)[O-])c1 | 15.3%
12 | CS(=O)(=O)N(CC(O)Cn1c2ccccc2c2ccccc21)c1cccc2ccccc12 (configuration not stated) | 41.7% (active)
13 | Cc1ccc(CNC(=O)C2CCN(S(=O)(=O)c3ccc4nc5c(c(C(=O)O)c4c3)CC(C)CC5)CC2)cc1 (configuration not stated) | 10.8%
14 | COc1ccc(NS(=O)(=O)c2ccc(NC(=S)NC(=O)CC(C)C)cc2)cc1 | 58.1% (active)
15 | Cc1ccccc1NC(=S)NC(=O)Cc1ccc(Cl)cc1 | 65.3% (active)
16 | CC1CN(C(=O)CCC(=O)NCCCN2CCC(Cc3ccccc3)CC2)c2cc(Cl)ccc2O1 (configuration not stated) | 49.6% (active)
17 | Cc1ccc2nc(C)c3c(c2c1)N(c1ccccc1)CC3 | 22.2% (active)
18 | Oc1cccc(/C=N/Nc2ccc(Cl)nn2)c1O | 28.3% (active)
19 | N#CC1=C(SCc2ccc(C#N)cc2)N=C(N)C(c2nc(-c3ccccc3)cs2)C12CCCCC2 (configuration not stated) | 24.5% (active)
20 | COc1cc(OC)c(-n2cc(-c3ccc(Cl)cc3)[nH]c2=O)cc1Cl | 53.2% (active)
21 | CCOc1ccc(Cn2nnc(C(=O)NCc3ccccc3)c2N)cc1 | 51.5% (active)
22 | O=[N+]([O-])/C=C/c1ccc2c(ccn2Cc2ccccc2)c1 | 104% (active)
23 | Cc1cccc(CS(=O)(=O)c2ncc(Cl)c(C(=O)Nc3ccc(F)cc3)n2)c1 | 92.1% (active)

Row | Structure (SMILES) | inhibition
24 | CCCOc1ccccc1C1CC(=O)Nc2cc3c(cc21)OCO3 (configuration not stated) | 51.8% (active)
25 | O=C(NCCNc1ccc([N+](=O)[O-])cc1Cl)c1ccccc1F | 35.2% (active)
26 | O=C(COc1ccc(S(=O)(=O)Nc2cccc(C(F)(F)F)c2)cc1)N1CCOCC1 | 28% (active)
27 | CC(C)(C)NCc1cc(Br)ccc1OC1CCCC1 | 11.2%
28 | Fc1ccc(-c2ccc(-c3nn4c(-c5ccco5)nnc4s3)o2)cc1 | 12.7%
29 | COc1cc(NC(=O)CN2C(=O)NC(C)(c3ccc(OC(F)F)cc3)C2=O)cc(OC)c1OC (configuration not stated) | 28.4% (active)
30 | CCOc1ccc(C(=O)NC(=S)Nc2ccc(N3CCOCC3)c(Cl)c2)cc1[N+](=O)[O-] | 24.7% (active)
31 | O=C(Nc1ccccc1F)c1ccc2c(c1)OCO2 | 2.37%
32 | Cc1ccc(NC(=S)N(CCCN2CCC(C)CC2)Cc2ccco2)cc1 | -1.82%
33 | CCN1CCN(c2c(Cl)cccc2NC(=O)c2ccc(Br)o2)CC1 | 21%
34 | O=S(=O)(c1ccc(OCC(O)CN2CCN(c3ccccc3Cl)CC2)cc1)N1CCOCC1 (configuration not stated) | 38.9% (active)
35 | Cc1ccc(C(=O)C[n+]2cc(-c3ccccc3)n3c2CCCCC3)cc1 | 16.7%
36 | O=C(Cc1ccc(Cl)cc1)NC(=S)Nc1ccccc1O | 96.4% (active)
37 | CN(C)CCCN(C(=O)c1ccc(S(=O)(=O)N2CCCc3ccccc32)cc1)c1nc2ccc(F)cc2s1 | 72.1% (active)
38 | O=C(COc1ccccc1)NCc1ccc2c(c1)OCO2 | 1.89%
39 | CC(NCc1ccccc1OC1CCCC1)c1ccccc1 (configuration not stated) | 33% (active)
40 | COc1ccc(C2Nc3ccccc3C(=O)N2Cc2ccccc2)cc1Cn1nnc2ccccc21 (configuration not stated) | 32.1% (active)
41 | Cc1cc(Cl)ccc1OCCCC(=O)Nc1cccc(-n2cnnn2)c1 | 45.7% (active)
42 | N=c1c2c(-c3ccccc3)c(-c3ccccc3)n(Cc3ccccc3)c2ncn1CCCO | 38.1% (active)
43 | Cc1ccc(NC2=C(Cl)C(=O)OC2OC(=O)c2ccccc2C)cc1 (configuration not stated) | 39.7% (active)
44 | CCOC(=O)C1CSC(CC(=O)Nc2ccc(OCC)cc2)C(=O)N1 (configuration not stated) | 3.62%
45 | Cc1ccc(S(=O)(=O)n2cnc3ccccc32)c(C)c1 | -5.48%
46 | O=C(Nc1ccc2c(c1)OCO2)C1CC(c2c(F)cccc2Cl)=NO1 (configuration not stated) | 2.22%

Row | Structure (SMILES) | inhibition
47 | CCCCCCCCCCOC(=O)Cn1c(COc2cccc(OC)c2)[n+](C)c2ccccc21 | 81.7% (active)
48 | CCSc1nsc(NC(=O)Nc2cccc(C(C)=O)c2)n1 | 62% (active)
49 | CCC(C(=O)Nc1ccc(C(C)C)cc1)c1ccccc1 (configuration not stated) | 95.6% (active)
50 | CN(C)S(=O)(=O)N1CCC(Oc2cccc(C(=O)NCCCC3CCCC3)c2)CC1 | 90.4% (active)
51 | COc1ccccc1N(C(=O)Cn1nnc2ccccc21)C(C(=O)NCc1ccco1)c1ccc(C)o1 (configuration not stated) | 25.9% (active)
52 | Cc1ccccc1CN1C(=O)c2ccccc2Sc2ccc(C(=O)NCCCN3CCOCC3)cc21 | 17%
53 | C=CCSc1nsc(NC(=O)Nc2cccc(C(C)=O)c2)n1 | 68.9% (active)
54 | Clc1ccc(C2CC(c3cccs3)n3ncnc3N2)cc1Cl (configuration not stated) | 15.5%
55 | CC(C)OCCCNc1ncnc2c1[nH]c1ccc(F)cc12 | 70.9% (active)
56 | CN(c1ccccc1)S(=O)(=O)c1ccc(C(=O)NCCc2ccccc2)cc1 | 11.5%
57 | COc1ccc(C(=O)CSc2nnc(COc3ccccc3)n2Cc2ccco2)cc1 | 38.8% (active)
58 | COc1ccccc1CNC(=O)COc1ccc(C)nc1[N+](=O)[O-] | -4%
59 | c1ccc(C2CNCc3c2ccc2ccccc32)cc1 (configuration not stated) | 73.3% (active)
60 | COCCN(Cc1cc2cc3c(cc2nc1Cl)OCO3)C(=O)c1cccc(C)c1 | 37.5% (active)
61 | O=C(NC(=O)c1ccccc1)Nc1ccccc1O | 14.3%
62 | CCN1CCN(c2ccc([N+](=O)[O-])cc2C(=O)c2ccc(Cl)cc2)CC1 | 41.1% (active)
63 | Cc1cc2c(cc1C)N(Cc1ccccc1)C1=NCCCN12 | 9.03%
64 | COc1ccc([N+](=O)[O-])cc1N(CC(O)CN(CC(C)C)CC(C)C)S(=O)(=O)c1ccc(C)cc1 (configuration not stated) | 66% (active)
65 | CC1(C)CC(CNCCC(c2ccc(F)cc2)c2ccco2)CCO1 (configuration not stated) | 23.9% (active)
66 | Cc1ccc(NC(=O)CN2CCC3(O)CCCCC3C2c2ccc3c(c2)OCO3)c(C)c1 (configuration not stated) | 24.9% (active)
67 | CCc1ccc2nc(N(CCCN(C)C)C(=O)c3ccc4c(c3)OCCO4)sc2c1 | 31.3% (active)
68 | Cc1ccccc1Nc1nnc(SCC(=O)c2cc3ccccc3o2)s1 | 10.6%
69 | Nc1nnc(SCC(=O)Nc2ccc3nc(SCC(=O)Nc4ccccc4)sc3c2)s1 | 81.6% (active)

Row | Structure (SMILES) | inhibition
70 | C=CCNC(=O)COC(=O)c1ccccc1C(=O)N(C)C1CCCCC1 | -2.95%
71 | O=C(CCCN1CCc2[nH]c3ccc(F)cc3c2C1)c1ccc(F)cc1 | 44.6% (active)
72 | Clc1ccc(-c2cc(C3CCNCC3)[nH]n2)c(Cl)c1 | 35.6% (active)
73 | CCN1/C(=C\c2ccc3ccccc3[n+]2CC)Sc2cc(C)ccc21 | 42.9% (active)
74 | O=C(CC(=O)Nc1ccc(Cl)c(Cl)c1)N/N=C/c1ccc(O)cc1 | 12.4%
75 | CS(=O)(=O)N(Cc1ccc(Cl)cc1)c1ccc(C(=O)NCCSCc2ccco2)cc1 | 22.2% (active)
76 | CCc1ccc(OCC2c3cc(OC)c(OC)cc3CCN2C(C)=O)cc1 (configuration not stated) | 29.6% (active)
77 | CC(=O)N1CCCc2cc(S(=O)(=O)N3CCCC(C(=O)N4CCN(c5cccc(Cl)c5)CC4)C3)ccc21 (configuration not stated) | 71.3% (active)
78 | COc1ccc(OC)c(C(c2nnnn2C(C)(C)C)N2CCc3ccccc3C2)c1 (configuration not stated) | 47.3% (active)
79 | CC(C(=O)N1CCN(c2ccccc2F)CC1)c1ccc([N+](=O)[O-])cc1 (configuration not stated) | 27.9% (active)
80 | O=C(CSCc1ccc([N+](=O)[O-])cc1)NCCSCc1ccccc1 | 28.9% (active)
81 | COc1cccc(CNCCc2c[nH]c3ccccc23)c1OCc1ccccc1F | 83.6% (active)
82 | COc1ccc(NC(=O)C2CCC(CNS(=O)(=O)c3csc(C(N)=O)c3)CC2)cc1OC (configuration not stated) | 7.62%
83 | CN(C)CCCN(C(=O)c1ccc(S(=O)(=O)N2CCCCCC2)cc1)c1nc2ccc(Br)cc2s1 | 71.8% (active)
84 | O=C(CN1C(=O)/C(=C/c2ccccc2F)Sc2ccccc21)NCc1cccnc1 | 63% (active)
85 | CCc1c(C)nc2c(-c3ccccc3)c(C)nn2c1Nc1ccc(NC(C)=O)cc1 | 24.5% (active)
86 | N=c1n(CCc2ccccc2)c2ccccc2n1Cc1ccccc1F | 53.5% (active)
87 | COc1ccc(CS(=O)/C(Cl)=C(/Cl)C(=O)Nc2ccc(OC)nc2)cc1 (configuration not stated) | 63.9% (active)
88 | Cc1ccc(SCc2cc(=O)[nH]c(N3CCCCC3)n2)cc1 | -8.9%
89 | OC(CNCC1CCCO1)Cn1c2ccc(Br)cc2c2cc(Br)ccc21 (configuration not stated) | 81.1% (active)
90 | CS(=O)(=O)Nc1cccc(C2=NN(S(=O)(=O)c3ccccc3)C(c3cccs3)C2)c1 (configuration not stated) | 25.9% (active)
91 | COc1ccc(C(CCNCc2ccccc2F)c2ccc(F)cc2)cc1 (configuration not stated) | 42.1% (active)
92 | CCn1c2ccc(F)cc2c2nnc(SCCN3CCOCC3)nc21 | -2.62%

— PubChem BioAssay AID2148 (The Scripps Research Institute Molecular Screening Center, 2009)
